# Measured values taken from paper PMC11062922 (Nature Chemical Biology, 2023).
# Where two headings read alike, the source gives them in different places.
# Experiments:
# Design in all cases: species or system human, MV4-11 + K-562 + COLO205 + SK-N-BE2 + OVCAR-8
# [1] = tested on: ATM; details: read-out: apparent Kd, n = 1
# [2] = tested on: AURKA; details: read-out: apparent Kd, compound concentrations: 100 nM and 1000 nM (sheet 'Samples'), n = 1
# [3] = tested on: AURKB; details: read-out: apparent Kd, compound concentrations: 100 nM and 1000 nM (sheet 'Samples'), n = 1
# [4] = tested on: CAMKK2; details: read-out: apparent Kd, compound concentrations: 100 nM and 1000 nM (sheet 'Samples'), n = 1
# [5] = tested on: CDC42BPA; details: read-out: apparent Kd, n = 1
# [6] = tested on: CDC42BPB; details: read-out: apparent Kd, n = 1
# [7] = tested on: CDC42BPG; details: read-out: apparent Kd, n = 1
# [8] = tested on: CDK2; details: read-out: apparent Kd, compound concentrations: 100 nM and 1000 nM (sheet 'Samples'), n = 1
# [9] = tested on: CDK9; details: read-out: apparent Kd, n = 1
# [10] = tested on: CHEK1; details: read-out: apparent Kd, compound concentrations: 100 nM and 1000 nM (sheet 'Samples'), n = 1
# [11] = tested on: EPHA4; details: read-out: apparent Kd, compound concentrations: 100 nM and 1000 nM (sheet 'Samples'), n = 1
# [12] = tested on: EPHA5; details: read-out: apparent Kd, compound concentrations: 100 nM and 1000 nM (sheet 'Samples'), n = 1
# [13] = tested on: IRAK3; details: read-out: apparent Kd, n = 1
# [14] = tested on: PHKG2; details: read-out: apparent Kd, n = 1
# [15] = tested on: PRKAG2; details: read-out: apparent Kd, n = 1
# [16] = tested on: RPS6KA4; details: read-out: apparent Kd, compound concentrations: 100 nM and 1000 nM (sheet 'Samples'), n = 1
# [17] = tested on: STK10; details: read-out: apparent Kd, compound concentrations: 100 nM and 1000 nM (sheet 'Samples'), n = 1
# [18] = tested on: TNK2; details: read-out: apparent Kd, compound concentrations: 100 nM and 1000 nM (sheet 'Samples'), n = 1
# [19] = tested on: TTK; details: read-out: apparent Kd, n = 1
# [20] = tested on: PDGFRB; details: read-out: apparent Kd, compound concentrations: 100 nM and 1000 nM (sheet 'Samples'), n = 1
# [21] = compound concentrations:100 nM and 1000 nM (sheet 'Samples')
compound,measurement,setting,value
Cn1ncc2c(N)ncnc21 [SKF-18267],potency estimated from few doses,"[1]; compound concentrations: 100 nM and 1000 nM (sheet 'Samples'), CATDS: 1.5157721070637E-2",152 nM
same,potency estimated from few doses,[2]; CATDS: 5.9187216005476898E-3,594 nM
same,potency estimated from few doses,[3]; CATDS: 5.1927798123429401E-3,756 nM
same,potency estimated from few doses,[4]; CATDS: 4.5998229458051997E-3,967 nM
same,potency estimated from few doses,"[5]; compound concentrations: 100 nM and 1000 nM (sheet 'Samples'), CATDS: 3.9597453798327397E-3",1370 nM
same,potency estimated from few doses,"[6]; compound concentrations: 100 nM and 1000 nM (sheet 'Samples'), CATDS: 4.0403129227197304E-3",1300 nM
same,potency estimated from few doses,"[7]; compound concentrations: 100 nM and 1000 nM (sheet 'Samples'), CATDS: 5.4078712502347798E-3",700 nM
same,potency estimated from few doses,[8]; CATDS: 5.1697348126272004E-3,762 nM
same,potency estimated from few doses,"[9]; compound concentrations: 100 nM and 1000 nM (sheet 'Samples'), CATDS: 4.5836362442514197E-3",974 nM
same,potency estimated from few doses,[10]; CATDS: 3.5654135420005399E-3,1830 nM
same,potency estimated from few doses,[11]; CATDS: 3.9748200426908999E-3,1360 nM
same,potency estimated from few doses,[12]; CATDS: 5.0507447831964402E-3,798 nM
same,potency estimated from few doses,"[13]; compound concentrations: 100 nM and 1000 nM (sheet 'Samples'), CATDS: 5.6966714044827602E-3",636 nM
same,potency estimated from few doses,"[14]; compound concentrations: 100 nM and 1000 nM (sheet 'Samples'), CATDS: 4.3394023432843602E-3",1100 nM
same,potency estimated from few doses,"[15]; compound concentrations: 100 nM and 1000 nM (sheet 'Samples'), CATDS: 6.26452346247391E-3",539 nM
same,potency estimated from few doses,[16]; CATDS: 4.17505153349991E-3,1200 nM
same,potency estimated from few doses,[17]; CATDS: 3.6177977688347301E-3,1760 nM
same,potency estimated from few doses,[18]; CATDS: 5.8659667131667897E-3,604 nM
same,potency estimated from few doses,"[19]; compound concentrations: 100 nM and 1000 nM (sheet 'Samples'), CATDS: 3.8760622756019202E-3",1450 nM
CCn1c(-c2nonc2N)nc2c(-c3ccccc3)ncc(OCCCN)c21.CCn1c(-c2nonc2N)nc2c(-c3ccccc3)ncc(OCCCN)c21.O=C(O)C(F)(F)F.O=C(O)C(F)(F)F [GSK260205A],potency estimated from few doses,"[7]; compound concentrations: 100 nM and 1000 nM (sheet 'Samples'), CATDS: 6.3279699360334701E-2",187 nM
same,potency estimated from few doses,[20]; CATDS: 3.4568718881872497E-2,808 nM
CNC(=O)c1ccccc1Nc1nc(Nc2ccc(N3CCOCC3)cc2)ncc1Cl.Cl [GSK1576028A],potency estimated from few doses,[13]; [21],3.81 nM
same,potency estimated from few doses,[19]; [21],2100 nM
NCCNS(=O)(=O)c1ccc(-c2ccnc3[nH]ccc23)cc1 [GSK977617A],potency estimated from few doses,[6]; [21],1700 nM
same,potency estimated from few doses,[7]; [21],442 nM
CNCC#Cc1c(F)ccc2c1/C(=C/c1[nH]ccc1OC)C(=O)N2.Cl [RO0281601-001],potency estimated from few doses,[16]; CATDS: 3.0047903909945699E-2,696 nM
Cc1cccc(Nc2nc(N[C@H]3CCNC3)ncc2C(N)=O)c1.Cl [GSK2197149A],potency estimated from few doses,[13]; [21],1280 nM
CNCc1ccc(-c2cc(-c3nc(-c4ccc(S(=O)(=O)C(C)C)cc4)cnc3N)on2)cc1 [VE-822],potency estimated from few doses,[1]; [21],13.5 nM
CN(c1ccc(NC(=O)NCCN2CCOCC2)cc1)c1ccnc(Nc2ccc(CS(C)(=O)=O)cc2)n1.Cl [GW830365A],potency estimated from few doses,[2]; CATDS: 7.5652675544933198E-2,444 nM
same,potency estimated from few doses,[3]; CATDS: 8.1167400456920294E-2,384 nM
Cl.Cl.NC(CNC(=O)c1cc(Br)c(-c2ccnc3[nH]ccc23)s1)c1ccccc1.NC(CNC(=O)c1cc(Br)c(-c2ccnc3[nH]ccc23)s1)c1ccccc1 (stereo not shown) [GSK1322949A],potency estimated from few doses,"[6]; compound concentrations: 100 nM and 1000 nM (sheet 'Samples'), CATDS: 4.7345157694920897E-2",499 nM
same,potency estimated from few doses,"[7]; compound concentrations: 100 nM and 1000 nM (sheet 'Samples'), CATDS: 3.2590652290340097E-2",1010 nM
Cc1ccccc1-n1ncc(C(=O)c2ccccc2)c1N [RO1151248-000],potency estimated from few doses,"[1]; compound concentrations: 100 nM and 1000 nM (sheet 'Samples'), CATDS: 4.4938913040114402E-2",302 nM
same,potency estimated from few doses,[4]; CATDS: 1.8448697661517601E-2,1790 nM
same,potency estimated from few doses,[10]; CATDS: 1.9023399407062401E-2,1630 nM
same,potency estimated from few doses,[11]; CATDS: 2.34305639617714E-2,955 nM
same,potency estimated from few doses,[12]; CATDS: 2.3755462861685599E-2,926 nM
same,potency estimated from few doses,[18]; CATDS: 3.5082928227748202E-2,443 nM
CCN(CC)Cc1ccc(Nc2nccc(-c3cnn4ncccc34)n2)cc1 [GW780056X],potency estimated from few doses,"[9]; compound concentrations: 100 nM and 1000 nM (sheet 'Samples'), CATDS: 0.168116243338059",19.4 nM
same,potency estimated from few doses,[20]; CATDS: 2.40786043408843E-2,746 nM
CCn1c(-c2cccnc2O)nc2cnccc21 [SB-736715],potency estimated from few doses,"[1]; compound concentrations: 100 nM and 1000 nM (sheet 'Samples'), CATDS: 6.3051453748071404E-2",146 nM
same,potency estimated from few doses,"[7]; compound concentrations: 100 nM and 1000 nM (sheet 'Samples'), CATDS: 1.9794934428915799E-2",767 nM
same,potency estimated from few doses,"[9]; compound concentrations: 100 nM and 1000 nM (sheet 'Samples'), CATDS: 1.2439318728053501E-2",1990 nM
same,potency estimated from few doses,"[13]; compound concentrations: 100 nM and 1000 nM (sheet 'Samples'), CATDS: 1.50971530533868E-2",1280 nM
same,potency estimated from few doses,"[14]; compound concentrations: 100 nM and 1000 nM (sheet 'Samples'), CATDS: 1.25059866085428E-2",1960 nM
same,potency estimated from few doses,"[15]; compound concentrations: 100 nM and 1000 nM (sheet 'Samples'), CATDS: 1.6059828940045699E-2",1130 nM
same,potency estimated from few doses,"[19]; compound concentrations: 100 nM and 1000 nM (sheet 'Samples'), CATDS: 1.5814183064690599E-2",1160 nM
CCn1c(-c2nonc2N)nc2c(C#CC(C)(C)O)nc(O[C@@H](CN)c3ccccc3)cc21.O=C(O)C(F)(F)F [GSK1007102B],potency estimated from few doses,[5]; [21],952 nM
same,potency estimated from few doses,[6]; [21],1280 nM
same,potency estimated from few doses,[7]; [21],191 nM
same,potency estimated from few doses,[15]; [21],121 nM
O=C(O)C(F)(F)F.O=c1[nH]ccc2nc(N[C@@H]3CCNC3)nc(Nc3ccc4c(c3)S(=O)(=O)CC4)c12 [GSK2181306A],potency estimated from few doses,[3]; CATDS: 8.4552521896549809E-3,1530 nM
same,potency estimated from few doses,"[6]; compound concentrations: 100 nM and 1000 nM (sheet 'Samples'), CATDS: 8.6780352700712906E-3",1380 nM
same,potency estimated from few doses,[8]; CATDS: 1.3422730745161799E-2,398 nM
same,potency estimated from few doses,[10]; CATDS: 1.0862390298074001E-2,672 nM
same,potency estimated from few doses,[20]; CATDS: 8.63750114385467E-3,1400 nM
same,potency estimated from few doses,"[14]; compound concentrations: 100 nM and 1000 nM (sheet 'Samples'), CATDS: 1.09538750738594E-2",657 nM
same,potency estimated from few doses,"[15]; compound concentrations: 100 nM and 1000 nM (sheet 'Samples'), CATDS: 1.2141088500549201E-2",504 nM
same,potency estimated from few doses,[16]; CATDS: 1.6454900639240402E-2,258 nM
same,potency estimated from few doses,[17]; CATDS: 1.4244346039845699E-2,349 nM
COc1cc(Nc2nccc(-c3cnn4ncccc34)n2)cc(OC)c1 [GW801372X],potency estimated from few doses,"[1]; compound concentrations: 100 nM and 1000 nM (sheet 'Samples'), CATDS: 3.2681942140962102E-2",274 nM
same,potency estimated from few doses,[4]; CATDS: 1.8078594286366201E-2,1750 nM
same,potency estimated from few doses,"[5]; compound concentrations: 100 nM and 1000 nM (sheet 'Samples'), CATDS: 2.2465917361224799E-2",786 nM
same,potency estimated from few doses,"[9]; compound concentrations: 100 nM and 1000 nM (sheet 'Samples'), CATDS: 4.3233319898636102E-2",142 nM
same,potency estimated from few doses,"[13]; compound concentrations: 100 nM and 1000 nM (sheet 'Samples'), CATDS: 2.51875293793523E-2",553 nM
same,potency estimated from few doses,[20]; CATDS: 1.5756503418678101E-2,3520 nM
CN(C)CC(O)COc1ccc(Nc2nccc(-c3cnn4nc(N5CCOCC5)ccc34)n2)cc1 (stereo not shown) [GW767488X],potency estimated from few doses,[9]; [21],534 nM
same,potency estimated from few doses,[13]; [21],64.8 nM
same,potency estimated from few doses,[14]; [21],2250 nM
same,potency estimated from few doses,[19]; [21],2040 nM
